TGFb SMAD3 inh = blocks TGF-b signaling; HepG2 CAGA-GFP TGF-b/SMAD3 reporter, GFP fluorescence, 18 h; TGF-beta stimulated, 500 pg/mL final; Potency, µM (doses to about 46.1 µM), for inactives: at the top dose activity, negative = inhibition, most hits filed as inhibitors; 1.2% of 410,000 active; further: on the % scale 0 is the no-effect control and ±100 the full control effect; nearly all actives have a fitted effect of over 65% in size
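Per well, imaged GFP fluorescence of HEPG2 CAGA-GFP cells gives the signal; cells get compound, then TGF-beta (500 pg/mL final), 18 h at 37 degrees C; %Activity versus -TGF-beta and +DMSO controls.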
Anesthetic bind = candidate novel general anesthetic via apoferritin binding | P02791 | apoferritin/1-aminoanthracene competitive binding, fluorescence | Potency, µM (doses to about 77.5 µM), without a hit: at the highest dose activity change, negative = displacement, hits mostly inhibitors | 0.074% of 350,000 active | AID 485281; further: on the % scale 0 is the no-effect control and ±100 the full control effect; nearly all actives have a fitted effect of over 20% in size
Target sequence (P02791 2-175 limits assumed): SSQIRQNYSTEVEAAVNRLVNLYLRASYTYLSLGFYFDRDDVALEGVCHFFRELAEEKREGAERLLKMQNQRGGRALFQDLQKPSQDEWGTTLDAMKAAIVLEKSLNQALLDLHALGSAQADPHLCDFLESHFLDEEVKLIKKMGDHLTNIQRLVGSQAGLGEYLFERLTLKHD
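Horse-spleen apoferritin (10 uM) was mixed with 50% saturated 1-aminoanthracene in PBS, exposed to compounds for 10 min at room temperature, and read for fluorescence (ex 380 nm, em 535 nm). Competitive displacement was fitted with a four-parameter Hill equation.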
ATXN2 expr inh = inhibitors of ATXN2 expression | Potency, µM (titrated, usually from 57 µM), for the others: top-dose activity change, negative = inhibition, usual class: inhibitors | 0.72% of 360,000 active | HEK-293 ATXN2-luciferase reporter, luminescence, 24 h; further: on the % scale 0 is the no-effect control and ±100 the full control effect; nearly all actives have a fitted effect of over 55% in size
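qHTS (up to 57 uM final) was run with 24 h compound exposure of reporter cells at 37 °C. Each well was multiplexed: SteadyGlo luminescence measured ATXN2-luciferase expression after a fluorogenic Gly-Phe-AFC viability readout (25 uM final).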
ATXN viability = viability counter-screen for ATXN expression inhibitors; 0.49% of 400,000 active; S2 cells (HEK-293 line with an ATXN2-luciferase reporter) viability, CellTiter-Fluor protease fluorescence, 24 h; AID 651635; Potency, µM (doses to about 56.7 µM), actives largely listed as cytotoxic; further: nearly all actives have a fitted effect of over 40% in size
HepG2 tox = kills HepG2 cells in TGF-b inhibitor counter-screen. Potency, µM (top dose mostly 46.1 µM), inactives show top-dose activity change, negative = cytotoxicity, hits mostly cytotoxic. HepG2 CAGA-GFP viability, ATP luminescence, 18 h. AID 588856. 0.76% of 410,000 active
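HepG2 CAGA-GFP cells (1000/well, DMEM with 1% FBS) received compound, then TGF-beta at 500 pg/mL final, and were incubated 18 hours at 37 degrees C. Viability was read by CellTiter-Glo luminescence. Media-only wells were set as complete cell-killing and DMSO as no toxicity.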
Numbers without * were called inactive; i = inactive; ? = inconclusive; nt = no result given; [ ] = another dose, or the depositor's remark. In the library only some 2.4% were active in any assay of this set; here they are far more common. The call rests on the fitted dose curve; in most records, active means well fitted curve in the direction sought with a large enough effect; inconclusive means small, poorly fitted or top-dose-only effect, or another doubt; inactive means no such curve, though single readings can be large; an effect the other way counts as inactive or inconclusive. Potency means the concentration at half of the fitted maximal effect.

SMILES	TGFb SMAD3 inh	Anesthetic bind	ATXN2 expr inh	ATXN viability	HepG2 tox
COc1ccc(S(=O)(=O)/N=C2/C=CC(=O)C(C)=C2C)cc1	-3%	-19%	5%	i	3%
O=C(/C=C/c1ccccc1)c1ccc2c(c1)OCCCCO2	-15%	?	55%	i	-55%
CCc1cccc2c1Sc1ccccc1CC2N1CCNCC1 (stereo not given)	?	nt	nt	nt	-134%
O=C(Nc1cccc(Oc2ccccc2)c1)c1ccc(-n2cncn2)c2ccoc12	-3%	nt	-24%	6.3µM*	-24%
CCN(CC)c1ccc(NC(=O)C2COc3ccc(OC)cc3C2)c(C)c1 (stereo not given)	8.9µM*	-4%	?	?	-34%
S=C(Nc1cc(Cl)cc(Cl)c1)NC1CCN(Cc2ccccc2)CC1	?	-16%	?	?	16µM*
COc1ccc(C(=O)/C=C/C(=O)N(CC(=O)NC2CCCCC2)Cc2ccccc2OC)c(O)c1	?	-13%	21µM*	nt	-13%
NC(c1csc(NC(=O)Nc2cccc(Cl)c2)n1)C1CCCCC1 (stereo not given)	?	nt	?	28µM*	-105%
COc1cccc(-c2sc3ccc(OC)cc3c2C#CC(C)(C)O)c1	16µM*	nt	-14%	i	-42%
C#CC(=O)N(c1cccc(OC)c1)C(C(=O)NC1CCCC1)c1cccs1 (stereo not given)	22µM*	-7%	1.6µM*	1.6µM*	8.9µM*
CCCc1ccc(OCC(=O)N2CCN(C(=O)COc3ccc(CCC)cc3OC)CC2)c(OC)c1	nt	nt	-2%	i	nt
COc1ccc(S(=O)(=O)NCc2cccnc2)cc1Br	-20%	-8%	nt	?	7.1µM*
O=C(Cn1nc(-c2ccccc2)ccc1=O)NCc1ccc(F)cc1	6%	?	13%	i	-38%
CC(=O)CCS(=O)(=O)c1ccc(Oc2ccc(S(=O)(=O)CCC(C)=O)cc2)cc1	?	-5%	26%	i	5.6µM*
Cc1ccc(C(=O)Nc2ccc3ncccc3c2)cc1	0%	3%	-37%	?	-16%
COc1ccc(Cc2c(-c3ccco3)nc3ccc(Br)cn23)c(C)c1	16µM*	nt	?	nt	16µM*
COc1ccc(OCc2cccc(C(=O)NN)c2)cc1	-3%	-13%	2.2µM*	i	4%
CCOC(=O)c1ccc(Cl)c(NC(=O)c2ccc(-c3ccccc3)cc2)c1	3%	-7%	?	?	-14%
O=C(Nc1ccc(C(F)(F)F)cc1)c1cc(S(=O)(=O)NCC2COc3ccccc3O2)ccc1F (stereo not given)	-1%	-19%	-17%	i	18µM*
O=S(=O)(NCc1ccccc1)[C@@H]1CC2C=CC1C2 (stereo not given in full)	8%	nt	-1%	i	-43%
COc1cc(NC(=O)CC2C(=O)N(c3cccc(C)c3)C(=O)N2Cc2ccc(F)cc2)cc(OC)c1 (stereo not given)	?	-16%	nt	nt	-24%
COc1ccc(-c2cnc3c(NC(C)=O)cc(-c4cccc(C(=O)NCCN(C)C)c4)cn23)cc1OC	18%	nt	-9%	?	-44%
COc1cc2c(NC3CCN(C(C)C)CC3)nc(N3CCCN(C)CC3)nc2cc1OCCCN1CCCC1	?	nt	nt	nt	1%
COc1ccc(C(=O)CCS(=O)(=O)c2ccc(C)cc2)cc1OC	?	-13%	2%	i	16µM*
NC(Cc1ccc(C(F)(F)F)cc1)c1csc(Nc2ccc(C(=O)c3ccccc3)cc2)n1 (stereo not given)	?	nt	32µM*	i	22µM*
Cc1ccc2nc(CNC(=O)c3cc(NC(=O)c4ccccc4)cc4ncn(C5CCCC5)c34)cn2c1	nt	nt	nt	i	nt
COc1ccc(C23CC4CC(CC(C4)C2)C3)cc1C(=O)NCCN(C)C	?	?	nt	nt	16µM*
Cc1ccc(C)c(Nc2nc3nonc3nc2Nc2cccc(C)c2C)c1	6.3µM*	?	?	nt	-45%
c1ccc(CNc2nc(-c3cccnc3)nc3ccccc23)cc1	-8%	-4%	nt	i	-40%
